19 compounds from PubChem BioAssay (Tox21) can be followed below.

SMILES strings stand for the structures. Results filed as inconclusive are left out. A number with no mark means an inactive call. Activity calls are given as the source filed them. Unless noted, calls follow the shape of the dose curve; as a rule, active = well fitted curve in the direction sought with a large enough effect in the repeat runs; inconclusive = weak or mixed curves; inactive = no such curve, though single readings can be large; an effect the other way counts as inactive or inconclusive.

Assay [1] can be described thus: qHTS assay to identify small molecule agonists of the vitamin D receptor (VDR) signaling pathway - cell viability counter screen (AID 743224). Also: series mostly up to about 63 µM; nearly all actives have a fitted effect of over 50% in size. The gist of the method:
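Here cell health was gauged by luminescent ATP detection (CellTiter-Glo, 30 min RT) in VDR-bla cells that had been incubated with test compounds for 16 h at 37C and 5% CO2.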

Assay [2] is described as follows: qHTS assay to identify small molecule antagonists of the vitamin D receptor (VDR) signaling pathway - cell viability counter screen (AID 743225). Also: nearly all actives have a fitted effect of over 50% in size. The gist of the method: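 Compounds were pinned onto VDR-bla HEK 293T cells together with 1-alpha,25-dihydroxyvitamin D3 at 3 nM final. After 16 h at 37C and 5% CO2 plus the reporter readout, cell viability was measured by CellTiter-Glo luminescence (30 min, room temperature).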
For orientation: In qHTS, concentration-response curves come from the screen itself.

Assay [3] is described as follows: qHTS assay to identify small molecule agonists of the NFkB signaling pathway - cell viability counter screen (AID 1159515; calls by dose curve; also: series mostly up to about 61 µM; nearly all actives have a fitted effect of over 55% in size). The gist of the method:
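5 hr compound treatment of NFkB-bla ME-180 cells (2,000/well, seeded overnight beforehand), followed by reporter substrate for 1.5 hr. CellTiter-Glo added afterward; luminescence after 30 min RT.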

A short description of assay [4]: qHTS assay to identify small molecule agonists of the endoplasmic reticulum stress response signaling pathway (AID 1159516; active = well fitted activation curve with a large enough effect in the signal ratio in the repeat runs, not every such curve was filed as active; the % refers to the signal ratio). The gist of the method:
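Reporter HeLa cells (ESRE-beta-lactamase) underwent 5 hr compound incubation at 37 C and 5% CO2 in quantitative HTS format. Detection followed 2 hr of FRET substrate loading at room temperature.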

A short description of assay [5]: qHTS assay to identify small molecule agonists of the endoplasmic reticulum stress response signaling pathway - cell viability counter screen (AID 1159517; calls by dose curve;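 also: HeLa cells carrying an ER stress response element beta-lactamase reporter; series mostly up to about 61 µM; nearly all actives have a fitted effect of over 50% in size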). The gist of the method:
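Luminescence readout: CellTiter-Glo, 30 min RT, same wells as the ESRE-bla reporter read. HeLa ESRE-bla, 1,500 cells/well, o/n 37 C; cpd 5 hr 37 C/5% CO2.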

A short description of assay [6]: qHTS assay to identify small molecule antagonists of the retinoid-related orphan receptor gamma (ROR-gamma) signaling pathway - cell viability counter screen (AID 1159520). Also: nearly all actives have a fitted effect of over 50% in size. The gist of the method:
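Tet-on ROR gamma CHO cells (1,000/well) were plated 4 hr, given compounds in DMSO for 2 hr at 37 C, then induced with 1 uM final doxycycline for 16 hr. Viability was read as ATP by CellTiter-Glo luminescence after 30 min.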

Assay [7] addresses Nuclear receptor ROR-gamma (Homo sapiens) (UniProt P51449). Kind of assay: qHTS assay to identify small molecule antagonists of the retinoid-related orphan receptor gamma (ROR-gamma) signaling pathway (AID 1159521). The gist of the method:
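Test compounds were applied to Tet-on RORγ CHO cells 2 h ahead of doxycycline hyclate (1 uM final). Luciferase reporter activity was quantified by luminescence after 16 h at 37 C and 5% CO2.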

A short description of assay [8]: qHTS assay to identify small molecule agonists of the AP-1 signaling pathway (AID 1159526; calls by dose curve).
Assay [9] has as its target Retinoic acid receptor RXR-alpha (Homo sapiens) (UniProt P19793). Kind of assay: qHTS assay to identify small molecule agonists of the RXR signaling pathway (AID 1159527; calls by dose curve; also: nearly all actives have a fitted effect of over 35% in size; also: potency is read from the fitted curve at half-maximal effect). The gist of the method: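 Using 9-cis retinoic acid as the reference agonist, chemicals were tested in HEK 293T cells […] for 16 hr; substrate loading lasted 2 hr at room temperature.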

The nature of assay [10]: qHTS assay to identify small molecule agonists of the RXR signaling pathway - cell viability counter screen (AID 1159529). The gist of the method:
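Compounds dissolved in DMSO were pinned onto HEK 293T cells carrying a beta-lactamase reporter under RXR-alpha control and incubated 16 hr. Cytotoxicity was then quantified by CellTiter-Glo luminescence.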

A short description of assay [11]: qHTS assay to identify small molecule antagonists of the retinoid acid receptor (RAR) signaling pathway - cell viability counter screen (AID 1159551). Also: nearly all actives have a fitted effect of over 35% in size. The gist of the method: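 Seed C3RL4 cells; next day add compound, then retinol to 1 uM final; incubate 6 h at 37 C; add CellTiter-Glo; read luminescence after 30 min at RT.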
Assay [12] is described as follows: qHTS assay to identify small molecule agonists of the AP-1 signaling pathway - cell viability counter screen (AID 1159525; calls by dose curve; also: nearly all actives have a fitted effect of over 55% in size). The gist of the method:
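ME-180 AP-1-bla, 2500 cells/well, Opti-MEM + 0.5% dialyzed FBS; overnight 37 °C; cpd 15-pt titration, 5 h 37 °C; CellTiter-Glo 30 min RT; luminescence read; normalised to TOAB and DMSO controls.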

The nature of assay [13]: qHTS assay to identify small molecule antagonists of the retinoic acid receptor (RAR) signaling pathway (AID 1159552; also: nearly all actives have a fitted effect of over 50% in size). The gist of the method:
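Test chemicals and DMSO controls were pin-transferred onto C3RL4 cells a day after seeding; retinol (1 uM final) followed at once. Luminescent reporter output was quantified after 6 hr of co-incubation and 30 min with detection reagent.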

The nature of assay [14]: qHTS assay to identify small molecule agonists of the retinoic acid receptor (RAR) signaling pathway (AID 1159553). The gist of the method: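 Activation of retinol signaling was monitored via a RARE luciferase reporter in C3RL4 cells. After 6 hr compound treatment at 37 C, detection reagent was added for 30 min at room temperature before luminescence reading.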
Assay [15] is described as follows: qHTS assay to identify small molecule antagonists of the estrogen related receptor (ERR) signaling pathway - cell viability counter screen (AID 1224818).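 Also: series mostly up to about 46 µM; viability measured after 17.5 h of compound exposure.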 The gist of the method:
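In the same ERR cell assay, compound-treated wells (17.5 h, 37 C) were multiplexed with a fluorogenic viability reagent, CellTiter-Fluor, read after 30 min to flag cytotoxic substances.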

Assay [16] is described as follows: qHTS assay to identify small molecule antagonists of the estrogen related receptor signaling pathway with the pleiotropic PPARgamma coactivator (PGC) cell viability counter screen (AID 1224822; also: series mostly up to about 46 µM). The gist of the method:
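Compounds in DMSO, with positive and negative controls, were applied to PGC/ERR cells (2,000/well) and left 17.5 h at 37 C before CellTiter-Fluor detection.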

Retinoic acid receptor RXR-alpha (Homo sapiens), sequence (P19793 whole entry, looked up): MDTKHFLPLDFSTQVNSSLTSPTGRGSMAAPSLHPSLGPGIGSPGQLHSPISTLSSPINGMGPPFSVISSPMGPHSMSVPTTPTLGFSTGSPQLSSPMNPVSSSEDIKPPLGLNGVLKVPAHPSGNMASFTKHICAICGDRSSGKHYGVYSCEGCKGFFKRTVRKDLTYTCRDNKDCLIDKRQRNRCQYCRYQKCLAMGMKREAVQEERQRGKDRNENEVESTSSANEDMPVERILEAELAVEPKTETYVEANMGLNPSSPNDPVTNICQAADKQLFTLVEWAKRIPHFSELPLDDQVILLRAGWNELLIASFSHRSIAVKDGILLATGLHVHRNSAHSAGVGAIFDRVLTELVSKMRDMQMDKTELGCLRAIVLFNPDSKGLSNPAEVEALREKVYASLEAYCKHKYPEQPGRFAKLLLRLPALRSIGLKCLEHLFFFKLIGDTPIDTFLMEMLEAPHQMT

On to `Cc1ccc(-c2ncc(Cl)cc2-c2ccc(S(C)(=O)=O)cc2)cn1`, for which the outcome in assay [1], in assay [2], in assay [3], in [4], in [5] and in assay [6] was inactive. The compound was called inactive in [8] and in assay [11]. Moreover, the Potency entry in [7], in [9] and in [10] was “inactive” throughout.
`CN1[C@@H]2CC[C@H]1CC(OC(=O)C(O)c1ccccc1)C2` (stereo partly drawn): the outcome in assay [1], in assay [2], in assay [3], in assay [4], in assay [5] and in assay [6] was inactive. The compound was classed as inactive in assay [12], in assay [8] and in assay [11]. Moreover, the Potency entry in assay [7], in assay [9] and in assay [10] was “inactive” throughout.
Consider `O=S(=O)(O)c1cccc(S(=O)(=O)O)c1`, for which the compound was called inactive in assay [2], in assay [3], in assay [4], in assay [5], in [12] and in assay [8]. Besides, the compound was called inactive in assay [11]. Also, the Potency entry in assay [7], in assay [9], in assay [10] and in assay [13] was “inactive” throughout.
As for `CC1OC1C1CCC2(C)OC2C1` (stereo not drawn), the result in assay [1], in assay [2], in assay [3], in assay [4], in assay [5] and in assay [6] was inactive. The call in [8] and in [11] was inactive. The Potency result in [7], in assay [9], in assay [10] and in assay [13] was “inactive” throughout.
Consider `Cc1ccnc(NS(=O)(=O)c2ccc(N)cc2)n1`, for which the call in [1], in assay [2], in assay [3], in assay [4], in [5] and in assay [6] was inactive. Further, the result in assay [12], in assay [8] and in assay [11] was inactive. Besides, the Potency entry in [7], in assay [9] and in [10] was “inactive” each time.
Take `CC(C)C(=O)OC(=O)C(C)C`: the call in assay [1], in assay [2], in assay [3], in assay [4], in assay [6] and in [12] was inactive. The compound was called inactive in assay [8] and in assay [11]. The Potency result in assay [7], in assay [9] and in assay [10] was “inactive” each time.
With `NO`, the compound was classed as inactive in [1], in assay [2], in assay [3], in assay [4], in assay [12] and in assay [8]. The result in assay [11], in assay [15] and in [16] was inactive. The Potency result in assay [7], in assay [10] and in [14] was “inactive” in each case. Besides, the Potency in assay [9] is 44.5 µM (active).
Regarding `COc1cc(C(=O)NCc2ccc(OCCN(C)C)cc2)cc(OC)c1OC`, the compound was classed as inactive in [1], in assay [2], in assay [3], in assay [4], in assay [6] and in [12]. Moreover, the outcome in [8] and in assay [11] was inactive. Besides, the Potency result in assay [7], in assay [9], in [10] and in assay [14] was “inactive” throughout.
As to `CC(=O)OCC(=O)[C@@]1(O)[C@H](C)C[C@H]2[C@@H]3CCC4=CC(=O)C=C[C@]4(C)[C@@]3(F)[C@@H](O)C[C@@]21C`, the compound was called inactive in [1], in assay [2], in assay [3], in assay [4], in [5] and in assay [8]. In addition, in assay [11], the outcome was inactive. For the same compound, the Potency result in assay [7], in assay [9] and in [10] was “inactive” each time.
As to `CCOc1ccc2nc(S(N)(=O)=O)sc2c1`, the compound was called inactive in [1], in assay [2], in assay [3], in [4], in assay [12] and in assay [8]. In [11], the outcome was inactive. Further, the Potency entry in assay [7], in assay [9] and in assay [10] was “inactive” throughout.
`CCOC(=O)COC(=O)c1ccccc1C(=O)OCC`: the compound was called inactive in [1], in assay [2], in assay [3], in [4], in assay [5] and in [12]. The compound was called inactive in assay [8] and in assay [11]. For the same compound, the Potency entry in assay [7], in assay [9] and in assay [10] was “inactive” in each case.
For `CC(C)CCCO`, the result in [1], in assay [2], in assay [3], in [4], in assay [6] and in assay [8] was inactive. Also, the outcome in [11] was inactive. Moreover, the Potency entry in [7], in assay [9], in [10] and in assay [14] was “inactive” throughout.
Take `CCOC(=O)OC(C)OC1=C(C(=O)Nc2ccccn2)N(C)S(=O)(=O)c2ccccc21` (stereo not drawn): the compound was classed as inactive in [1], in assay [2], in [3], in assay [4], in assay [12] and in assay [8]. The call in [11] was inactive. Further, the Potency entry in assay [7], in assay [9] and in assay [10] was “inactive” each time.
In the case of `CCOC(=O)C(=O)CCCCCCl`, the result in assay [1], in assay [2], in assay [3], in assay [4], in assay [5] and in assay [12] was inactive. The call in assay [8] and in [11] was inactive. Moreover, the Potency entry in assay [7], in [9] and in [10] was “inactive” each time.
As for `N[C@@H](CCC(=O)O)C(=O)O`, the outcome in assay [1], in assay [2], in [3], in [4], in assay [6] and in assay [8] was inactive. For the same compound, the compound was called inactive in assay [11], in assay [15] and in assay [16]. The Potency result in assay [7], in assay [9] and in [10] was “inactive” in each case.
As to `NC(CCC(=O)O)C(=O)O` (stereo not drawn), the compound was classed as inactive in assay [1], in assay [2], in assay [3], in assay [4], in assay [6] and in assay [12]. The outcome in assay [8] and in [11] was inactive. Also, the Potency entry in assay [7], in assay [9] and in assay [10] was “inactive” throughout.
`CC[N+](CC)(CC(=O)Nc1c(C)cccc1C)Cc1ccccc1` (tested in a mixture with another compound): the call in assay [1], in assay [2], in assay [3], in assay [4], in assay [5] and in [12] was inactive. Besides, the call in [8] and in assay [11] was inactive. The Potency entry in assay [7], in assay [9] and in [10] was “inactive” each time.
For `COc1ccccc1OCC1CNC(=O)O1` (stereo not drawn), the outcome in assay [1], in assay [2], in assay [3], in assay [4], in assay [5] and in assay [8] was inactive. Moreover, in assay [11], the compound was classed as inactive. Moreover, the Potency entry in assay [7], in [9] and in assay [10] was “inactive” in each case.
Turning to `CC[N+](C)(CC)CCOC(=O)C1c2ccccc2Oc2ccccc21`, the result in [1], in assay [2], in assay [3], in assay [4], in assay [5] and in [12] was inactive. In addition, the call in [8] and in assay [11] was inactive. Moreover, the Potency result in assay [7], in assay [9], in [10] and in assay [14] was “inactive” each time.
